SARS 3CLpro inh = SARS-CoV 3CLpro protease inhibition. recombinant SARS-CoV 3CLpro, quenched FRET peptide cleavage. inhibition, % at 6 µM. hit rate 0.14% among 290,000; in the data active = inhibition above about 12%
PrPC TRFRET = cell surface PrPC inhibition, primary TR-FRET screen; P04156; TR-FRET read-out; inhibition, % at 13.8 µM; hit rate 0.43% among 370,000; AID 720596; in the data active = inhibition above about 24%; also: 0% = median of the test wells and 100% = reference compound wells
BH1578 lux ind = induces V. cholerae light production without autoinducers | V. cholerae BH1578 lux reporter, luminescence, 6 h | activation, % at 18.7 µM | hit rate 0.16% among 350,000 | AID 588436; in the data active = activation mostly above about 9.7%, no sharp cut-off
Mtb FBA inh = Mtb fructose-bisphosphate aldolase inhibition; purified M. tuberculosis FBA, fluorescence read-out; inhibition, % at 1 µM; hit rate 2.3% among 360,000; AID 588726; in the data active = inhibition above about 27%;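 also: 0% = vehicle and 100% = reference inhibitor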
Target sequence (P9WQA3 whole entry, looked up): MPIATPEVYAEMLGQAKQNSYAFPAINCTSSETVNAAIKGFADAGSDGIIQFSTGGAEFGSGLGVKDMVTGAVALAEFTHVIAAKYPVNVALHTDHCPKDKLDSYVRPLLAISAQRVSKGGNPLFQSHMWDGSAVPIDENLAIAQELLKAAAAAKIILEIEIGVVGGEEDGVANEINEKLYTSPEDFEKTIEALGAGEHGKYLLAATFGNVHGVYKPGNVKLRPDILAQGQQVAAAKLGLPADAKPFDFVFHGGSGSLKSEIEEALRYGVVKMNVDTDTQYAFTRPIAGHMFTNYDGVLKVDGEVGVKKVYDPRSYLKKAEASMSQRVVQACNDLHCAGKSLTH
GDH-TPI counter = inhibits GDH-TPI coupling enzymes, artifact for Mtb FBA screen; AID 588335; inhibition, % at 4.8 µM; GDH-TPI coupled enzyme counterscreen, NADH absorbance; hit rate 1.2% among 360,000; in the data active = inhibition above about 30%;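 also: 0% = DMSO wells and 100% = wells lacking the enzyme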
Active calls of the source: *. In the library only some 3.9% were active in any assay of this set; here they are far more common.

`CCOC(=O)N1CCN(c2c(Nc3ccc4c(c3)OCCO4)c(=O)c2=O)CC1` gave SARS 3CLpro inh 0, PrPC TRFRET 4, BH1578 lux ind 0, Mtb FBA inh 2 and GDH-TPI counter 42*.
`CCOC(=O)c1ccc2nc(NC(=O)c3cccs3)sc2c1` gave SARS 3CLpro inh 3, PrPC TRFRET -4, BH1578 lux ind -1, Mtb FBA inh 25 and GDH-TPI counter 38*.
For O=C(N/N=C/c1cccc(Br)c1)c1ccc(Cn2cc(Br)cn2)o1 the results were SARS 3CLpro inh -5, PrPC TRFRET -2, BH1578 lux ind 2, Mtb FBA inh 0 and GDH-TPI counter 6.
Screening COc1ccc(NC(=O)C2CCN(S(=O)(=O)c3c(C)noc3/C=C/N(C)C)CC2)cc1 returned SARS 3CLpro inh -3, PrPC TRFRET -2, BH1578 lux ind 0, Mtb FBA inh -5 and GDH-TPI counter 37*.
CNc1cncc(-c2ccoc2)n1 was read as PrPC TRFRET -3, BH1578 lux ind inactive, Mtb FBA inh 177* and GDH-TPI counter 6.
COc1cc(/C=C2/SC(=O)NC2=O)ccc1OCc1ccccc1 was read as SARS 3CLpro inh 8, PrPC TRFRET -6, BH1578 lux ind 0, Mtb FBA inh -1 and GDH-TPI counter 43*.
CC(=O)/C=N/Nc1ccccc1 was read as SARS 3CLpro inh -3, PrPC TRFRET 0, BH1578 lux ind 0, Mtb FBA inh 2 and GDH-TPI counter 36*.
`COc1ccc(/C=C/C(=O)NC(=S)Nc2ccc(C(=O)O)cc2)cc1` gave SARS 3CLpro inh 3, PrPC TRFRET -5, BH1578 lux ind 0, Mtb FBA inh -1 and GDH-TPI counter 50*.
`Cc1[nH]n(-c2ccccc2)c(=O)c1/C=N/NC(=O)c1ccc(O)cc1O` gave SARS 3CLpro inh 1, BH1578 lux ind 1, Mtb FBA inh 16 and GDH-TPI counter 36*.
Screening NCCCn1c(C(=O)c2cc(Cl)c(N)c(Cl)c2)c2ccccc2[n+]1[O-] returned PrPC TRFRET -14, BH1578 lux ind inactive, Mtb FBA inh -2 and GDH-TPI counter 10.
Screening Cn1cccc1/C=N/NC(=O)c1cccnc1 returned SARS 3CLpro inh 0, PrPC TRFRET -1, BH1578 lux ind 0, Mtb FBA inh -2 and GDH-TPI counter 48*.
For CCN(C)c1ccc(/C=N\n2nnnc2N)cc1 the results were SARS 3CLpro inh 4, PrPC TRFRET 0, BH1578 lux ind inactive, Mtb FBA inh 28* and GDH-TPI counter 23.
Screening COCCn1c(=N)c(C(=O)NCCc2ccccc2)cc2c(=O)n3cccc(C)c3nc21 returned SARS 3CLpro inh -4, PrPC TRFRET -25, BH1578 lux ind inactive, Mtb FBA inh 117* and GDH-TPI counter -2.
Screening CCCOc1ccc(-c2nc(C#N)c(N3CCC(C(N)=O)CC3)o2)cc1 returned SARS 3CLpro inh -3, PrPC TRFRET -1, BH1578 lux ind -2, Mtb FBA inh active and GDH-TPI counter 27.
For CCOc1ccc(S(=O)(=O)N2CCN(C(=O)CCOc3ccccc3C)CC2)cc1 the results were PrPC TRFRET -9, BH1578 lux ind -1, Mtb FBA inh 1 and GDH-TPI counter -2.
`O=C(/C=C/c1ccccc1)NC(=S)NNC(=O)Cc1cccs1` gave SARS 3CLpro inh 8, PrPC TRFRET -1, BH1578 lux ind -1, Mtb FBA inh 5 and GDH-TPI counter 7.
For Cc1cccc(C)c1OCC(=O)N(Cc1ccc(Cl)cc1)C1CCS(=O)(=O)C1 (stereo not drawn) the results were SARS 3CLpro inh 0, PrPC TRFRET 3, BH1578 lux ind 1, Mtb FBA inh 1 and GDH-TPI counter -7.
CC(=O)Nc1cc(N=Cc2ccc(O)cc2O)c(Cl)cc1Cl was read as SARS 3CLpro inh -1, BH1578 lux ind 0, Mtb FBA inh -2 and GDH-TPI counter 8.
`C#CCNC(=O)c1cc(-c2ccccc2)sc1N` gave PrPC TRFRET -6.
`Cc1ccc(-c2c(NC(=O)c3ccco3)oc3ccccc3c2=O)cc1` gave SARS 3CLpro inh 4, PrPC TRFRET -17, BH1578 lux ind inactive, Mtb FBA inh 2 and GDH-TPI counter 27.
Screening CC(C)CCNC(=O)C1CCCN(C(=O)c2ccc3c(c2)NC(=O)CS3)C1 (stereo not drawn) returned PrPC TRFRET 10.

Bioassay records (PubChem)
